# Assay results as given in PubChem BioAssay AID588453 (National Center for Advancing Translational Sciences (NCATS), 2011).
# Screen size: about 390,000 compounds; about 4,000 (1%) were called active. Inconclusive results (about 4%) are left out. The list comes from a sample in which actives are over-represented; it also holds similar structures and randomly drawn compounds. A number with no mark means an inactive call. Calls come from the whole dose curve; as a rule, active = well fitted inhibition curve with a large enough effect; inconclusive = small, poorly fitted or top-dose-only effect; inactive = no such curve, though single readings can be large or run the other way.
# Target: Thioredoxin reductase 1, cytoplasmic (Rattus norvegicus) (UniProt O89049)
# Experiment: qHTS Assay for Inhibitors of Mammalian Selenoprotein Thioredoxin Reductase 1 (TrxR1): qHTS; note: nearly all actives have a fitted effect of over 65% in size
# Details: recombinant rTrxR1, NADPH fluorescence consumption, selenite substrate; series mostly up to 114 µM; activity change, negative = inhibition: at the top concentration
# How it was run: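 Rat TrxR1 (90 nM in the dispensed reagent) was pre-reduced with 400 uM NADPH for 5 min at room temperature, then incubated with compound for 15 min. After 400 uM selenite was added, NADPH fluorescence (Ex 340/Em 450 nm) was followed for 8 min.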
# % is set by controls: 0 for no effect and ±100 for the full control effect; potency is the fitted concentration of half-maximal effect.
# Chain of Thioredoxin reductase 1, cytoplasmic (Rattus norvegicus) (O89049 whole entry, looked up): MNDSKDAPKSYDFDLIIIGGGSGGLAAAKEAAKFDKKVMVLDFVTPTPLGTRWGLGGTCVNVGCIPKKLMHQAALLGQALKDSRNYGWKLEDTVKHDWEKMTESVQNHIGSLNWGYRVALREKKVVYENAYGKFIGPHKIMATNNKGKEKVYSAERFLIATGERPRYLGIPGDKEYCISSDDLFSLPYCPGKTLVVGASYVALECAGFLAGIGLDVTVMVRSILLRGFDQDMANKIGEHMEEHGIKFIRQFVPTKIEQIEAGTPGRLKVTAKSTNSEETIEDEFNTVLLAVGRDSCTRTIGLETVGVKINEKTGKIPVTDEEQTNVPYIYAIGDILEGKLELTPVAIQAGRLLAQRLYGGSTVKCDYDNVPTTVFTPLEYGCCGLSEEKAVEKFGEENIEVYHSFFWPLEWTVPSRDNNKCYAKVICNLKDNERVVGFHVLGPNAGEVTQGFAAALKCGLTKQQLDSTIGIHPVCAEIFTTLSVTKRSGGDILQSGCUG
Structure (SMILES),"activity change, negative = inhibition",Potency
Cc1nc2ccccn2c(=O)c1NC(=O)c1c(F)cccc1F,16.1% [at 57.1 µM],–
CC(C)(C)c1ccc(C(CC(=O)O)NS(=O)(=O)Cc2ccccc2)cc1 (stereo not drawn),26.7%,–
O=C(COC(=O)[C@H](Cc1ccccc1)NC(=O)c1cccs1)Nc1cc(F)ccc1F,-9.98%,–
COc1cc(-n2c(C)nc3cc(C(=O)NCc4ccco4)ccc32)cc(OC)c1OC,–,inactive
O=C(Cn1c[n+](CC(=O)c2ccc([N+](=O)[O-])cc2)cn1)c1ccc([N+](=O)[O-])cc1,-30.7%,–
CN(C)Cc1cn(-c2ccccc2)nc1-c1ccccc1,13.8%,–
C=CCN1C(=O)C(O)(CC(=O)c2ccc(Cl)cc2)c2ccccc21 (stereo not drawn),–,35.5 µM (active)
N#Cc1cc2[nH]c(=O)c(=O)[nH]c2cc1[N+](=O)[O-],-3.39%,–
Cc1ccc(C(=O)COC(=O)C(Cc2c[nH]c3ccccc23)NC(=O)c2ccc(Br)cc2)cc1 (stereo not drawn),33.8% [at 57.1 µM],–
COCOc1cc(O)c(C(=O)/C=C/c2ccc(OCOC)c(OCOC)c2)c(OCOC)c1,-3.29%,–
CCOc1ccc(NC(=S)NC(=O)/C=C/c2ccc(OC)cc2)c([N+](=O)[O-])c1,-2.01%,–
CC(CCc1ccccc1)NC(=O)c1cnc(Cl)c(Cl)c1 (stereo not drawn),32.7%,–
Cc1ccc(NC(=O)CN2c3ccccc3S(=O)(=O)c3ccccc32)cc1F,11.6%,–
COc1cc(OC)cc(C(=O)OCC(=O)Nc2sccc2C(N)=O)c1,15.1%,–
COc1cc(OC)c2c(C)cc(=O)oc2c1C(CCN1CCCCC1)c1ccc(N(C)C)cc1 (stereo not drawn),-4.41%,–
CNC(=O)c1ccc(-c2nc(CN3CCc4ccccc43)c(C)o2)cc1,13.2% [at 57.1 µM],–
CCOC(=O)CSc1nnc(-c2ccco2)n1C,–,22.4 µM (active)
C/[N+]([O-])=C\c1ccc([N+](=O)[O-])o1,–,11.2 µM (active)
COCCCn1c(-c2cccs2)nc2nc3ccccc3nc21,182%,–
O=C(CSc1nc2ccccc2nc1Cc1ccccc1)N1CCCCC1,2.16% [at 57.1 µM],–
COc1ccc(-c2ccc(OC)c(C3C4C=CCC(C)C4C(=O)N3Cc3ccccc3)c2)cc1C (stereo not drawn),-6.11%,–
CCOC(=O)Cc1ccc(NC(=O)Nc2c[nH]c(=O)[nH]c2=O)cc1,6.47%,–
COc1cc(C(=S)N2CCOCC2)cc(OC)c1OC(=O)c1ccc([N+](=O)[O-])cc1[N+](=O)[O-],7.04% [at 57.1 µM],–
COc1ccc(-c2nc(CS(=O)CC(=O)NCc3cccnc3)c(C)o2)cc1OC (stereo not drawn),-62%,–
OCC(CO)(CO)NCc1ccc(-c2ccccc2)cc1,5.61%,–

Structure (SMILES),"activity change, negative = inhibition",Potency
Cc1cccc(CNC(=O)c2cnc3sc(N4CCCCC4)nn3c2=O)c1,21.5% [at 57.1 µM],–
CCC1(C)CC(=O)c2c(ccc3oc(C(=O)Nc4ccc(C(C)=O)cc4)c(C)c23)O1 (stereo not drawn),6.3%,–
Cc1cc2[nH]ncc2cc1NC(=S)NC(=O)c1ccccc1,–,7.08 µM (active)
CCCCNC(=O)Cn1c(SCc2cccc(Cl)c2)nc2ccncc21,12.1%,–
CC(C)(C)C1CCC(NC(=O)c2cnn3c2NC(=C2CC2)C=C3C(F)F)CC1 (stereo not drawn),26.5%,–
CC1(C)C=Cc2c(ccc(C(=O)/C=C/c3ccccc3)c2O)O1,6.58%,–
CCC(=O)N1CCc2cc(S(=O)(=O)NC(C(=O)NCCc3ccc(C)cc3)C(C)C)ccc21 (stereo not drawn),19%,–
CCc1ccc(S(=O)(=O)Nc2ccc(C)c(NS(C)(=O)=O)c2)cc1,3.53%,–
COc1cc(OC)c(/C=C/c2ccnc3ccccc23)c(OC)c1,-0.654%,–
CCOc1ccc(C(CC(=O)O)NC(=O)COc2ccccc2)cc1 (stereo not drawn),1.01% [at 57.1 µM],–
COc1ccc(N2CCN(C(=O)CSCc3nc(-c4ccccc4Cl)oc3C)CC2)cc1,7.44%,–
COc1cccc(CNC(=O)Cn2c(=O)c3cccn3c3ccc(F)cc32)c1OC,17.7%,–
OC[C@H]1O[C@@H](n2cnc3c(NC4CCCC4)ncnc32)[C@H](O)[C@H]1O,-0.561%,–
CC1(C)N=C(SCc2ccccc2Cl)c2ccccc2N1,14.5%,–
O=C1C2C(c3ccccc3)CC=CC2C(c2ccoc2)N1Cc1ccccc1 (stereo not drawn),-7.81%,–
COc1cccc(-c2nc(S(=O)(=O)c3ccc(C)cc3)c(NCc3ccccc3)o2)c1,8.09%,–
Cc1ccc(C)c(Cn2c(C)c(CNCc3ccc(F)cc3)c(C(=O)O)c2C)c1,20.8%,–
Cc1cccc(NC(=O)c2nc(S(=O)(=O)Cc3ccccc3)ncc2Cl)c1,–,5.62 µM (active)
Nc1ncnc2c1c(I)cn2[C@@H]1C[C@H](N)[C@@H](O)[C@H]1O,15.3% [at 57.1 µM],–
O=C(NC(=S)Nc1ccccc1C(=O)O)c1ccc(-c2ccc(Br)cc2)o1,–,44.7 µM (active)
Cc1csc(NC(=O)C2CCN(S(=O)(=O)c3ccccc3)CC2)n1,0.443%,–
N#Cc1ccc[n+](CC(=O)c2ccc(F)cc2)c1,-15.1%,–
Cc1cccc(N2CCN(C(=O)c3ccc4c(c3)CCN4S(=O)(=O)c3ccccc3)CC2)c1C,23.9%,–
C=Cc1ccc(Cn2c(C(=O)OC)cc3sc(C)cc32)cc1,14.6%,–
Cc1cc(-c2n[nH]c(=S)n2-c2ccc(C)c(C)c2)no1,-26.4%,–

Structure (SMILES),"activity change, negative = inhibition",Potency
Cn1cnc([N+](=O)[O-])c1Sc1n[nH]c(N)n1,–,12.6 µM (active)
Cc1ccc(S(=O)(=O)CCC(=O)OCc2ccccc2)cc1,22.7%,–
CN(CCC#N)c1ccc(C=O)cc1,6.49%,–
CCc1nn(CC(=O)Nc2cc(C)cc(C)c2)c(=O)c2cc3sccc3n12,11.6%,–
Cc1nn(CC(=O)O)c(=O)c2cc3cc(F)ccc3n12,18.2%,–
NC(=O)Nc1ccc(/C=C/c2ccnc3ccccc23)cc1,8.21%,–
Cc1ccc(C(=O)Nc2ccc3[nH]c(=O)c(=O)[nH]c3c2)cc1,1.15%,–
CCOc1ccc(CNC(=O)c2ccc3nc(CC)c(CC)nc3c2)cc1OC,15.6% [at 57.1 µM],–
C/C(=N/Nc1nc(-c2ccccc2)c(CC(=O)O)s1)c1ccccc1,–,5.62 µM (active)
COc1ccc(C(CCN2CCOCC2)c2c(OC)cc(OC)c3c2OC(=O)CC3c2ccc(OC)cc2)cc1 (stereo not drawn),19.8% [at 57.1 µM],–
CC1(C)Cc2ccccc2-c2c[nH]c(=O)n21,3.99%,–
Cc1cc2c(cc3c(SCc4nc(-c5ccccc5)oc4C)nnc(C)n32)o1,6.82%,–
O=C(CCn1nnc2ccccc21)OCC(=O)c1ccc([N+](=O)[O-])cc1,25.8%,–
COC(=O)c1ccc(NC(=O)CCc2c(C)nn(-c3ccc(N4CCCC4)nn3)c2C)cc1,2.08% [at 57.1 µM],–
CCC1CCCCN1S(=O)(=O)c1ccc(NC(=O)c2cc(=O)c3ccccc3o2)cc1 (stereo not drawn),16.9%,–
CCN(CC(=O)Nc1ccccc1OC)C(=O)Cn1cnc2ccccc2c1=O,5.31% [at 57.1 µM],–
O=C(Nc1ccccc1Cl)N1CCC(CN2CCCCC2)CC1,24.2% [at 57.1 µM],–
O=C(NC(=S)Nc1ncccn1)c1ccccc1Br,21.2%,–
O=[N+]([O-])c1cc(S(=O)(=O)CCCN2CCOCC2)ccc1F,–,11.2 µM (active)
C=C(Br)CN1CCN(CC(=C)Br)CC1,–,12.6 µM (active)
O=C1COc2ccc(-c3csc(-c4ccc(Cl)cc4)n3)cc2N1,4.52%,–
Cc1ccc(-c2nn(-c3cccc(F)c3)cc2CNCCc2ccncc2)o1,-6.48%,–
Cc1cccc(NC(=O)CN2CCCN(S(=O)(=O)c3ccc(Br)s3)CC2)c1,–,12.6 µM (active)
COc1ccc(C(=O)C2CCCN(C(=O)c3ccc(OC)o3)C2)c(C)c1 (stereo not drawn),–,39.8 µM (active)
C=C1C=C(C(F)F)n2ncc(C(=O)NCCc3ccccc3OC)c2N1,1.89%,–

Structure (SMILES),"activity change, negative = inhibition",Potency
CCCN(CCC)c1c([N+](=O)[O-])c(=O)oc2ccccc12,-6.64% [at 57.1 µM],–
CC1(C)C(=O)Nc2ccccc2N1C(=O)COC(=O)Cn1cnc2ccccc2c1=O,10.6%,–
CC(C)S(=O)(=O)c1oc(-c2ccc(F)cc2)nc1S(=O)(=O)c1ccc(F)cc1,–,1 µM (active)
Cc1c(NC(=O)Cc2ccccc2)cccc1-c1nc2cccnc2s1,22.3%,–
COc1ccc(N=Nc2c(-c3ccc(OC)cc3)[nH]oc2=O)cc1,19.7% [at 57.1 µM],–
CC(C)Cn1c(=O)c2ccccc2n2c(-c3cccc(Cl)c3)nnc12,20.3%,–
CCCCS(=O)(=O)c1oc(-c2cccs2)nc1S(=O)(=O)c1ccccc1,–,0.447 µM (active)
COC(=O)c1nc(NC(=O)c2ccccc2)n[nH]1,–,56.2 µM (active)
COc1ccc(-c2nc(C)c(CCNC(=O)c3ccc(C(F)(F)F)cc3)s2)cc1OC,14.7% [at 57.1 µM],–
COc1cccc(N2CCN(C3CC(=O)N(c4ccc(Cl)cc4)C3=O)CC2)c1 (stereo not drawn),-8.08%,–
Cc1nnc(SCc2cc(=O)[nH]c(N3CCN(Cc4ccccc4)CC3)n2)s1,14.8% [at 57.1 µM],–
CCOC(=O)N1CCN(C(c2cccnc2)c2ccc3cccnc3c2O)CC1 (stereo not drawn),–,0.398 µM (active)
COc1ccccc1-c1noc(CSc2nnc(-c3ccccc3)n2-c2ccc(C)c(C)c2)n1,16.3%,–
Cc1ccc2nc(N3CCN(c4cccc(Cl)c4)CC3)c3nnnn3c2c1,7.14%,–
COc1cc(NC(=O)CN2CCN(S(=O)(=O)c3ccc(Br)cc3)CC2)cc(OC)c1,11.8%,–
COc1cccc(C(=O)Oc2cc(C)[nH]c(=O)c2[N+](=O)[O-])c1,-8.17%,–
O=C(CCN1CCc2ccccc2C(O)(c2ccccc2)C1)c1ccc2c(c1)OCCO2 (stereo not drawn),–,0.708 µM (active)
CC(=O)Nc1ccc(NC(=O)CSc2nnc3c4cc(Br)ccc4n(C)c3n2)cc1,23.3%,–
COc1ccc(/C=C/c2ccnc3ccccc23)cc1OC,14.7%,–
CCOc1ccc(N(Cc2ccccc2)C(=O)c2nc(SCC)ncc2Cl)cc1,20.4%,–
S=c1[nH]c(=S)c2n[nH]nc2[nH]1,–,15.8 µM (active)
COc1ccc(N=C2C=CC(=O)O2)cc1,–,10 µM (active)
CN(C)c1ccc(/C=N\Nc2ccc([N+](=O)[O-])cc2[N+](=O)[O-])cc1Cl,26.5% [at 0.0914 µM],–
